Results reported in PubChem BioAssay (NCATS).
Records with an inconclusive call do not appear. The source made the active and inactive calls. The call rests on the fitted dose curve; in most records, active means well fitted curve in the direction sought with a large enough effect; inconclusive means small, poorly fitted or top-dose-only effect, or another doubt; inactive means no such curve, though single readings can be large; an effect the other way counts as inactive or inconclusive.

Tests used:
[1] = molecular target: Single-stranded DNA cytosine deaminase (Homo sapiens) (UniProt Q9GZX7); assay: Validation qHTS assay for inhibitors of Activation Induced Cytidine Deaminase (AID): AID signal (AID 1347429); conditions: Recombinant AID, FRET ssDNA deamination with UDG, fluorescence; series mostly up to 115 µM
Procedure, shortened: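 FRET deamination assay: 1 uM AID (4/3x stock) with UDG, compound up to 114 uM, then 250 nM DJC20/DJC23 substrate (4x stock) for 4 hr at room temperature. NaOH added, 30 min; fluorescence read 540/590 nm.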

[2] = Primary qHTS for inhibitors of La Crosse Virus (LACV) - induced cell death in SH-SY5Y cells (AID 1508616); conditions: SH-SY5Y LACV cytopathicity rescue, ATP luminescence, 6 d; series mostly up to 9.63 µM;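 further: top concentration of the series differs between compounds; higher means more rescue of cells from virus-induced death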
Procedure, shortened: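 SH-SY5Y cells (6000/well) plated 24 h, then given compounds by pin transfer and LACV at 0.01 MOI for 6 days at 37C. Viability measured by ATPLite luminescence, normalized to infected DMSO and uninfected DMSO.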

[3] = molecular target: Calcium and integrin-binding protein 1 (Homo sapiens) (UniProt Q99828); assay: Validation qHTS for Identification of Calcium Integrin Binding protein 1 (CIB1) Competitor (AID 1508618); conditions: CIB1-GST / FITC-alphaIIb peptide fluorescence polarization; series mostly up to 114 µM
Procedure, shortened: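 CIB1-GST (1 uM final) in 5 mM HEPES pH 7.4, 125 mM NaCl, 5 mM CaCl2, 0.01% Tween20 was preincubated 15 min at room temperature with compound (up to 114 uM), then FITC-alphaIIb peptide (100 nM) added for 15 min; fluorescence polarization read.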

[4] = Primary qHTS for small molecule stabilizers of the endoplasmic reticulum resident proteome: Secreted ER Calcium Modulated Protein (SERCaMP) assay (AID 1508630); conditions: SH-SY5Y GLuc-SERCaMP (Gaussia luciferase released on ER calcium loss) secretion, thapsigargin, luminescence; series mostly up to 38.4 µM
Procedure, shortened: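 GLuc-SERCaMP-expressing SH-SY5Y cells, pretreated 16 h with compound, are challenged with thapsigargin to empty ER calcium stores; after 4 h, coelenterazine is added directly to the medium and luminescence is imaged.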

[5] = Counterscreen qHTS for small molecule stabilizers of the endoplasmic reticulum resident proteome: GLuc-NoTag assay (AID 1508627); conditions: Gaussia luciferase NoTag secretion counterscreen, luminescence, thapsigargin 100 nM for final 4 h; series mostly up to 76.4 µM;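 further: SH-SY5Y cells given compound then 100 nM thapsigargin to empty ER calcium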
Procedure, shortened: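 SH-SY5Y cells stably expressing constitutively secreted GLuc (no SERCaMP tag) were pre-incubated 5 h, treated with compound for 19 h, then 100 nM thapsigargin for 4 h at 37C; medium GLuc read by coelenterazine luminescence.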

Papain (Carica papaya) = Papain (Carica papaya) (UniProt P00784); assay: Primary qHTS assay for inhibitors of the protease papain (AID 1645873); conditions: papain Z-FR-AMC cleavage, AMC fluorescence; series mostly up to 49.8 µM;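 further: papain turnover of Z-FR-AMC read as the AMC fluorescence gain over 10 min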

Measured: Potency

Chain of Papain (Carica papaya) (P00784 whole entry, looked up): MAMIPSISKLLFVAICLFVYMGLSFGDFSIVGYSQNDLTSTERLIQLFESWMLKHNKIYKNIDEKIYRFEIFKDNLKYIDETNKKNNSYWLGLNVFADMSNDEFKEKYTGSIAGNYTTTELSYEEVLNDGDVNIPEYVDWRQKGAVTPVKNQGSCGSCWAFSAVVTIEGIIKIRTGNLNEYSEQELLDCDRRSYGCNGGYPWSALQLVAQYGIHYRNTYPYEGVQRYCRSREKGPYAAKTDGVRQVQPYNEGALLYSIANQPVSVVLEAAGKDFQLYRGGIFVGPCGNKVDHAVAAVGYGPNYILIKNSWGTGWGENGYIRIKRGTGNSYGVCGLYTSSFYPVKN
Chain of Calcium and integrin-binding protein 1 (Homo sapiens) (Q99828 whole entry, looked up): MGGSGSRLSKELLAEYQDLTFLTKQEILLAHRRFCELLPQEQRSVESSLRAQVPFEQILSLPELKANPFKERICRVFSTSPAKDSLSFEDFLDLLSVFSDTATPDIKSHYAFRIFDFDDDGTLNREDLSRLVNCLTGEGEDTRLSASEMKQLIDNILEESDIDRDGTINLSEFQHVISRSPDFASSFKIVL
Chain of Single-stranded DNA cytosine deaminase (Homo sapiens) (Q9GZX7 whole entry, looked up): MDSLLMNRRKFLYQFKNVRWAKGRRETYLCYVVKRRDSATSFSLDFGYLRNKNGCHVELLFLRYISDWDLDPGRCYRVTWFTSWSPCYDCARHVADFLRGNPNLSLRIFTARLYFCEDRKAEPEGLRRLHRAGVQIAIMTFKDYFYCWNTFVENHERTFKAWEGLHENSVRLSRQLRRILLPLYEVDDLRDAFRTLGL

CCCc1c(OCCCOc2ccc(OCC(=O)O)cc2)ccc(C(C)=O)c1O
inactive: [1] | [2]

COc1cccc(OC)c1OCCNCC1CSc2ccccc2O1 (stereo unspecified)
inactive: [1] | [2] | [3] | [4]

COc1ccc(CCn2nnnc2C2(c3ccc(C)cc3)CC2)cc1
inactive: [1] | [2] | [3] | [4]

C=CC1(C)CC(=O)C2(O)C(C)(O1)C(OC(C)=O)C(O)C1C(C)(C)CCC(O)C12C (stereo unspecified)
inactive: [1] | [2] | [3] | [4]

C[C@]12C=CC(=O)C=C1CC[C@@H]1C2=CC[C@]2(C)[C@@H](C(=O)CN3CCN(c4cc(N5CCCC5)nc(N5CCCC5)n4)CC3)CC[C@@H]12
inactive: [1] | [2] | [3] | [5]

O=C1C2C=CC=CC2=NC(=S)N1CCN1CCC(=C(c2ccc(F)cc2)c2ccc(F)cc2)CC1 (stereo unspecified)
not listed: [5]
inactive: all other assays above

CCCC(=O)NCCc1c2n(c3ccc(OC)cc13)CCCc1ccccc1-2
inactive: [1] | [2] | [3]

C=CC[C@H](N)C(=O)O
not listed: [5]
inactive: all other assays above

CC#CCOC(=O)c1c(C)nc2sc3c(c2c1N)CCC(O)C3 (stereo unspecified)
not listed: [5]
inactive: all other assays above

CCCCCCCCCC[Si](C)(C)CCC(=O)NC(Cc1ccc(C)cc1)c1ccccc1 (stereo unspecified)
not listed: [5]
inactive: all other assays above

CCCCCC[C@@H]([C@@H](C)O)n1cnc2c(N)ncnc21
not listed: [5]
inactive: all other assays above

Nc1ncnc2c1nc(Br)n2C1OC2COP(=O)(O)O[C@@H]2C1O (stereo partly specified)
not listed: [5]
inactive: all other assays above
